This note sets out measurements from ChEMBL document CHEMBL3988442, “University of Dundee, Small-Polar-MMV Screening Library” (2021).

Each structure is given as a SMILES string. In all, about 48,000 compounds went through this assay and about 13,000 (27%) showed an effect of 50% or more. Some of the results follow.

For this assay, the system named is Wolbachia pipientis. Description: Anti-Wolbachia Cell-Based Screen. Format: functional. Further details: scale not given: in the data most compounds retested in dose-response had high values. The settings on record: 5 µM.
Take `CC(NC(=O)N(C)Cc1ccncc1)c1cn(-c2ccccc2)nn1` (stereo unspecified): the “Percent Effect” value amounted to -5.138%. Take `COCCN1CCC(CNC(=O)C2(C#N)CCCC2)CC1`: the “Percent Effect” value was found to be -6.048%.

With `N#Cc1cccc(CNCCNC(=O)Cc2cccc(F)c2)c1`, the “Percent Effect” value is 98.51%. With `CN1CCN(S(=O)(=O)c2ccc3c(c2)CN(C(=O)C(C)(C)C)CC3)CC1` the figure was -9.365%; with `CCNC(c1ccc(OC)cc1)c1cccnc1` (stereo unspecified), -6.571%. Turning to `CC(c1cccc(O)c1)N(C)S(=O)(=O)c1cccnc1` (stereo unspecified), the “Percent Effect” value was -4.431%. With `CCN(C)CC(C)Cn1cnc(-c2ccccc2)c1C` (stereo unspecified) the figure was 25.31%. On to `CC(C)[C@H]1CN(c2cnccn2)C[C@@H]1NC(=O)C1(C#N)CCOCC1`, for which the “Percent Effect” value was found to be 90.9%. For `Cc1nc2cc(O)nn2c(C)c1CCC(=O)NCCCC(C)C` the value was 90.92%; for `CCn1c(CC2CCN(C(=O)C3CCOC3)CC2)nn(C)c1=O` (stereo unspecified), 3.513%; for `COCC(=O)NC(Cc1cc(N(C)C)nc(C2CC2)n1)c1ccccc1` (stereo unspecified), 113.9%.

In the case of `CCC(=O)NC(Cc1cc(N(C)C)nc(C2CC2)n1)c1ccccc1` (stereo unspecified), the “Percent Effect” value is 105%.

As for `O=C(c1ccoc1)N1CCc2c(COCc3ccncc3)cncc2C1`, the “Percent Effect” value is listed as -1.129%. For the molecule `CN(C)[C@H]1CCN(c2nc(C(C)(C)C)nc3c2cnn3C)C1`, the “Percent Effect” value was -2.508%. With `CC(C)N1CC(C(=O)N2CCN(CCn3cccc3)CC2)CC1=O` (stereo unspecified) the figure was 11.86%. With `Cc1cnn(CCNCCCOc2ccc(C#N)cc2)c1` the figure was 4.876%; with `COC1CCN(C(=O)CC(C)(C)C)CC(=O)N(C)c2ccccc21` (stereo unspecified), 108.9%. For `CC(C)c1nccn1CCC(=O)N1CCCCC1c1ccn[nH]1` (stereo unspecified) the value was 89.39%; for `Cc1cc(C(=O)N2CCN(C(=O)CC(C)C)[C@@H]3CS(=O)(=O)C[C@@H]32)no1`, -7.208%; for `CN(C)C(=O)c1cccnc1-c1ccc2c(c1)OCO2`, -0.5608%.

On to `COc1cc(C(=O)NCCc2ccc(OC)c(OC)c2)on1`, for which the “Percent Effect” value is given as -10.92%.

As to `CN(C)CCn1ccc2cc(NC(=O)NCc3ccon3)ccc21`, the “Percent Effect” value is -4.037%.

Take `CCOCc1nn(CC2CC2)c2c1CN(Cc1ccco1)CC2.O=C(O)C(F)(F)F`: the “Percent Effect” value worked out at -45.76%. With `CC(NCc1cccc(C#N)c1)c1ccccn1.Cl` (stereo unspecified) the figure was -10.04%; with `Cn1cc(C2CCCN2C(=O)COC2CCCCC2)cn1` (stereo unspecified), -3.38%.

In the case of `Cc1nn(C)c(C)c1CNCc1cccnc1N1CCOCC1`, the “Percent Effect” value was 117.5%.

In the case of `COCCN1CCN(CC(=O)N(C)Cc2ccccc2)CC1C` (stereo unspecified), the “Percent Effect” value is listed as 2.857%. For `COc1ccc(Cc2noc(-c3ccc(NC(C)CO)nc3)n2)cc1` (stereo unspecified) the value was 5.885%; for `COc1ccccc1OCc1cc(C(=O)N2[C@H](C)CC[C@@H]2C)n[nH]1`, -29.7%.

Regarding `FC(F)(F)c1cccc(C2(CNCc3cc[nH]c3)CCOCC2)c1`, the “Percent Effect” value came to 2.692%. `COCCN1CCO[C@@H]2CN(Cc3ccccc3OC)C[C@@H]2C1.O=C(O)C(F)(F)F.O=C(O)C(F)(F)F`: the “Percent Effect” value is 1.646%. For `Cc1n[nH]c(C2CN(CCc3cccs3)CCO2)n1` (stereo unspecified) the value was 117.1%. With `NC(=O)C1CCN(C(=O)c2ccccc2OCc2ccccc2Cl)CC1` the figure was 5.008%; with `Cc1nc(C2CCCN(C(=O)c3ccoc3)C2)no1` (stereo unspecified), 101.5%. With `Cn1cccc(NC(=O)N2CCC(COCc3ccccc3)C2)c1=O` (stereo unspecified) the figure was 7.256%; with `CN1CCN(c2ccc(NC(=O)c3ccoc3)c(C(F)(F)F)c2)CC1`, 7.046%; with `O=C(c1ncoc1C1CCCO1)N1CCCC2(CCCCC2)C1` (stereo unspecified), -7.896%.

`CN(C)C(=O)N1CCC2(CC1)COCCN(c1ncccn1)C2`: the “Percent Effect” value came out at 89.78%.

For `Cc1cc(C2CCCN2C(=O)c2ccc(OCC(N)=O)cc2)no1` (stereo unspecified), the “Percent Effect” value is reported as 5.942%.

Turning to `CC[C@@]1(O)CCN(C(=O)c2cccc3cc(C)oc23)C[C@H]1O`, the “Percent Effect” value is listed as 10.55%. For `Cc1cc(N2Cc3cnc(CC(C)C)nc3C2)nc(N)n1` the value was -9.889%; for `Fc1cnc(N2CCC3(CC2)CC(OCc2cccnc2)CO3)nc1.O=C(O)C(F)(F)F.O=C(O)C(F)(F)F` (stereo unspecified), -2.608%; for `Cc1cc(CN2CCC(CNC(=O)c3noc4c3CCCC4)C2)[nH]n1` (stereo unspecified), -1.453%. `CC(NC(=O)c1cccs1)C(=O)NCc1cccnc1N1CCCCC1` (stereo unspecified): the “Percent Effect” value is reported as -0.6319%. With `Cc1nccc(CNC(=O)NCC(C)Oc2ccccc2F)n1` (stereo unspecified) the figure was -7.985%.

As for `Cc1nc(C(=O)N2CCCC(c3ccc4sc(N)nc4n3)C2)co1` (stereo unspecified), the “Percent Effect” value turned out to be 130.6%. Consider `O=C(N1CCCC1)N1CCCC(c2nccn2Cc2ccncc2)C1` (stereo unspecified), for which the “Percent Effect” value turned out to be 19.93%.

In the case of `Cc1ccc([C@]2(O)CC[C@H]3CN(Cc4cccc(F)c4F)C[C@H]32)nc1.O=C(O)CC(O)(CC(=O)O)C(=O)O`, the “Percent Effect” value is recorded as 118%. For `CC(C)=CCN1CCN(CCCc2ccccc2)[C@H]2CS(=O)(=O)C[C@H]21` the value was -6.821%; for `O=C1C(Sc2nc(=O)ccn2C2CC2)CCN1c1ccccc1` (stereo unspecified), -7.516%; for `CC(C)Cn1cc(NC(=O)NC(C)(C)c2nccs2)cn1`, -7.007%.

Regarding `Cc1ccc(C2CCCCCN2Cc2cn(C)nc2C)s1` (stereo unspecified), the “Percent Effect” value is on record as 10.12%. For `COC(=O)C(CNC(=O)Nc1nncs1)Cc1ccc(F)cc1` (stereo unspecified) the value was 5.054%. With `Cc1nc(O)cc(CCNc2nc(N(C)C)nc(C)c2C)n1` the figure was 19.28%; with `COc1cccc(-c2cc(C(=O)Nc3nc[nH]n3)[nH]n2)c1`, 131.8%. With `O=C(CSC1=NS(=O)(=O)c2cc(Cl)ccc2N1)c1ccccc1` the figure was 112.7%; with `CC(C)c1nc2c(n1C)CCN(Cc1nc(-c3cccs3)no1)C2`, -3.537%; with `Cc1ccccc1NC(=O)N1CC[C@@H]2CN(CC(C)C)S(=O)(=O)[C@@H]2CC1`, -60.79%. As to `O=c1n(Cc2ccccc2F)nc2ncccn12`, the “Percent Effect” value came out at 224.5%. With `COc1ccc(CN2CCOC[C@H](Oc3cccnc3)C2)cc1` the figure was -13%; with `N#Cc1cccnc1NCCC1CCN(CC(F)(F)F)CC1`, -14.98%.
